Experimental data taken from PubChem BioAssay.
Calls of active or inactive are those of the source. Unless noted, how the calls were made is not given here.

Key:
[1] = compounds binding Alexa647 anti-His antibody – biochemical, small-molecule microarray, 635 nm fluorescence, artefact control for SMM control protein annotation, primary screen (AID 1128); details: higher = more signal;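 further: score merges feature fluorescence with signal-to-noise for each printed compound spot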
[2] = system: Human papillomavirus type 1a E7 protein (residues 1-88); assay: HPV1a E7 small-molecule binders, primary screen, biochemical, small-molecule microarray, residues 1-88, 635 nm (AID 1129); details: small-molecule microarray binding, fluorescence 635 nm; higher = more signal
[3] = target: Focal adhesion kinase 1 (Homo sapiens) (UniProt Q05397); assay: PTK2 protein binding on printed compound slides – biochemical, small-molecule microarray, 635/667 nm fluorescence, BSA, DTT, primary screen (AID 1130); details: 635 nm fluorescence, higher = more signal;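 further: composite of spot emission at 667 nm and signal to noise over triplicate slides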
[4] = system: Fibrinogen (Alexa647-labelled); assay: Alexa647-fibrinogen binding to printed small molecules – biochemical, small-molecule microarray, 635/667 nm fluorescence, artefact control for SMM control-protein annotation, profiling panel (AID 1131); details: fibrinogen-A647 binding fluorescence, higher = more signal;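 further: z-score merges 667 nm fluorescence with per-spot signal-to-noise over triplicate slides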
[5] = target: Follistatin (Homo sapiens) (UniProt P19883); assay: FST protein binding to printed compounds – biochemical, small-molecule microarray, 635/667 nm fluorescence, primary screen (AID 1132); details: 635 nm fluorescence, higher = more signal
[6] = target: Fibroblast growth factor 2 (Homo sapiens) (UniProt P09038); assay: basic fibroblast growth factor binding to printed compounds – biochemical, small-molecule microarray, 635/667 nm fluorescence, primary screen (AID 1133); details: FGF2, fluorescence 635/667, higher = more signal
[7] = JC-1 mitochondrial potential readout, lung cancer cells – cell-based, A549, JC-1 fluorescence, basal, 24 h, 100 nL, profiling panel (AID 1138); details: higher = more signal;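 further: A549 lung adenocarcinoma cells under basal conditions with no added stimulus; test concentration not given here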
Lefty1 = Lefty1 protein binding to printed compounds – biochemical, small-molecule microarray, 635/667 nm fluorescence, primary screen (AID 1139); details: fluorescence 635/667, higher = more signal
[8] = system: wheat germ agglutinin (Triticum aestivum), Alexa647-labelled; assay: Alexa647-WGA lectin binding to printed small molecules – biochemical, small-molecule microarray, 635/667 nm fluorescence, artefact control for SMM control-protein annotation, profiling panel (AID 1140); details: WGA-A647 binding, 635 nm fluorescence, higher = more signal;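 further: score merges 667 nm feature emission with signal to noise over triplicate slides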
[9] = target: Luciferin 4-monooxygenase (Photinus pyralis) (UniProt P08659); assay: inhibition of purified Photinus pyralis luciferase – biochemical, luminescence, purified enzyme, 2006 set, primary screen (AID 1141); details: purified firefly luciferase, SteadyGlo luminescence, 30 min; higher = more signal, called active from +8 up or from −8 down;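 further: cell-free assay with purified firefly luciferase at 100 ng per well in PBS; test concentration not given here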
[10] = system: Wnt5a (protein binding on small-molecule microarray); assay: small molecules binding Wnt5a protein – biophysical, small-molecule microarray, 635/667 nm fluorescence, primary screen (AID 1142); details: 635 nm fluorescence, higher = more signal;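 further: fluorescence read at 667 nm with signal to noise per printed feature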
[11] = ATP-based viability of Huh7 replicon cells – cell-based, CellTiter-Glo luminescence, basal, 48 h, cytotoxicity control for HCV replication inhibitor project, primary screen (AID 1143); details: higher = more signal, called active from +8 up or from −8 down;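 further: Huh7 hepatoma cells carrying a hepatitis C replication reporter with no stimulus; test concentration not given here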
[12] = Pseudomonas biofilm growth suppression – PAO1 strain, BacTiter-Glo luminescence, LB-PBS, primary screen (AID 1144); details: P. aeruginosa PAO1 biofilm, 12 h, higher = more signal
[13] = basal CRE-LacZ reporter activity in PC12 – cell-based, unstimulated, primary screen (AID 1145); details: no forskolin, luminescence, 4.5 h, higher = more signal, called active from +8 up or from −8 down
[14] = forskolin-driven CRE-LacZ activity in PC12 – cell-based, CRE-LacZ reporter, forskolin-stimulated, primary screen (AID 1146); details: luminescence, 4.5 h, higher = more signal, called active from +8 up or from −8 down;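 further: PC12 cells with 6xCRE LacZ reporter stimulated by forskolin 10 µM; beta-galactosidase reporter signal reflecting CREB driven transcription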
[15] = target: Streptavidin (Streptomyces avidinii) (UniProt P22629); assay: compounds binding control protein streptavidin – biophysical, small-molecule microarray, 635/667 nm fluorescence, artefact control for SMM compound annotation, primary screen (AID 1147); details: higher = more signal;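 further: signal reflects streptavidin binding to arrayed compounds as a control protein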
[16] = probe aInhba binding on compound microarray – biochemical, small-molecule microarray, 635/667 nm fluorescence, primary screen (AID 1148); details: higher = more signal;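 further: score merges 667nm spot fluorescence with signal-to-noise for antibody binding to printed compounds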
Torsin-1A (Homo sapiens) [17] = target: Torsin-1A (Homo sapiens) (UniProt O14656); assay: TOR1A wild-type binding on microarray – cell lysate, small-molecule microarray, lysate, 635/667 nm, primary screen (AID 1149); details: COS7 hTOR1A-WT lysate, 635 nm fluorescence, higher = more signal
Torsin-1A (Homo sapiens) [18] = target: Torsin-1A (Homo sapiens) (UniProt O14656); assay: torsin A mutant lysate binding on microarrays – cell lysate, small-molecule microarray, COS7 lysate, 635/667 nm fluorescence, primary screen (AID 1150); details: COS7 hTOR1A mutant lysate, 635 nm fluorescence, higher = more signal;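 further: score pools 667 nm emission and signal to noise measuring lysate protein binding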
[19] = system: Sonic hedgehog protein (Shh); assay: Sonic hedgehog microarray binding compounds – biochemical, small-molecule microarray, 635/667 nm fluorescence, primary screen (AID 1151); details: 635 nm fluorescence, higher = more signal;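 further: Shh protein binding to compounds spotted on small-molecule microarray slides; score combines spot fluorescence intensity with signal-to-noise across triplicate slides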

Sequence of Follistatin (Homo sapiens) (P19883 whole entry, looked up): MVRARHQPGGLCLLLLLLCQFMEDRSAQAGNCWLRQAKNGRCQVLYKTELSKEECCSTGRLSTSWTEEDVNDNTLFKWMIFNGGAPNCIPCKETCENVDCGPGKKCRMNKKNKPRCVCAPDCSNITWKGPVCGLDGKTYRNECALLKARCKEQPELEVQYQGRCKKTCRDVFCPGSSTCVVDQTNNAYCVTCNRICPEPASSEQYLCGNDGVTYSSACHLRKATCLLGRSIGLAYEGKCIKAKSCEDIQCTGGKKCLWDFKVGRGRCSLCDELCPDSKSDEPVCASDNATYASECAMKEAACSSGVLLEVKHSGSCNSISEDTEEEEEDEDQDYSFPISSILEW
Sequence of Torsin-1A (Homo sapiens) (O14656 whole entry, looked up): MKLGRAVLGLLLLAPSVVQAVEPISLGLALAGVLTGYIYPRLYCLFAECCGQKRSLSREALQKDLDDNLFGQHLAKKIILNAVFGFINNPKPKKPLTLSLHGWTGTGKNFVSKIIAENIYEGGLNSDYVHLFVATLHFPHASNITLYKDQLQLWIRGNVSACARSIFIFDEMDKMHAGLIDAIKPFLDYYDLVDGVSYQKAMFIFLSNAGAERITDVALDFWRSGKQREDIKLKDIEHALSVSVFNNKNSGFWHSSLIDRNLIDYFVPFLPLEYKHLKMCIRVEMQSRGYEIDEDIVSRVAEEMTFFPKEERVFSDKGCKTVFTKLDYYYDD
Sequence of Streptavidin (Streptomyces avidinii) (P22629 whole entry, looked up): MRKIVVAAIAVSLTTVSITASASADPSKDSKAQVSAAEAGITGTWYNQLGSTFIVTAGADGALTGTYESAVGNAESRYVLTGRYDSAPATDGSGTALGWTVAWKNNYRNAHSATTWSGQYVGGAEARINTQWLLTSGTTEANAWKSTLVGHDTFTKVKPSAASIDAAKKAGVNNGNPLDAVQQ
Sequence of Fibroblast growth factor 2 (Homo sapiens) (P09038 whole entry, looked up): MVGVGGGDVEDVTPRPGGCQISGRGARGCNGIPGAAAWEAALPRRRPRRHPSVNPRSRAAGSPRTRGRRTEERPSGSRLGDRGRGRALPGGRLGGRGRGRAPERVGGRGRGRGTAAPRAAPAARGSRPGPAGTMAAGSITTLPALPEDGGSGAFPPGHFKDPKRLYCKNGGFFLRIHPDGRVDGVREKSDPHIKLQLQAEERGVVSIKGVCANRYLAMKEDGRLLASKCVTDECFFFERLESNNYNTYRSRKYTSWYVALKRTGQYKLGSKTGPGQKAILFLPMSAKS
Sequence of Focal adhesion kinase 1 (Homo sapiens) (Q05397 whole entry, looked up): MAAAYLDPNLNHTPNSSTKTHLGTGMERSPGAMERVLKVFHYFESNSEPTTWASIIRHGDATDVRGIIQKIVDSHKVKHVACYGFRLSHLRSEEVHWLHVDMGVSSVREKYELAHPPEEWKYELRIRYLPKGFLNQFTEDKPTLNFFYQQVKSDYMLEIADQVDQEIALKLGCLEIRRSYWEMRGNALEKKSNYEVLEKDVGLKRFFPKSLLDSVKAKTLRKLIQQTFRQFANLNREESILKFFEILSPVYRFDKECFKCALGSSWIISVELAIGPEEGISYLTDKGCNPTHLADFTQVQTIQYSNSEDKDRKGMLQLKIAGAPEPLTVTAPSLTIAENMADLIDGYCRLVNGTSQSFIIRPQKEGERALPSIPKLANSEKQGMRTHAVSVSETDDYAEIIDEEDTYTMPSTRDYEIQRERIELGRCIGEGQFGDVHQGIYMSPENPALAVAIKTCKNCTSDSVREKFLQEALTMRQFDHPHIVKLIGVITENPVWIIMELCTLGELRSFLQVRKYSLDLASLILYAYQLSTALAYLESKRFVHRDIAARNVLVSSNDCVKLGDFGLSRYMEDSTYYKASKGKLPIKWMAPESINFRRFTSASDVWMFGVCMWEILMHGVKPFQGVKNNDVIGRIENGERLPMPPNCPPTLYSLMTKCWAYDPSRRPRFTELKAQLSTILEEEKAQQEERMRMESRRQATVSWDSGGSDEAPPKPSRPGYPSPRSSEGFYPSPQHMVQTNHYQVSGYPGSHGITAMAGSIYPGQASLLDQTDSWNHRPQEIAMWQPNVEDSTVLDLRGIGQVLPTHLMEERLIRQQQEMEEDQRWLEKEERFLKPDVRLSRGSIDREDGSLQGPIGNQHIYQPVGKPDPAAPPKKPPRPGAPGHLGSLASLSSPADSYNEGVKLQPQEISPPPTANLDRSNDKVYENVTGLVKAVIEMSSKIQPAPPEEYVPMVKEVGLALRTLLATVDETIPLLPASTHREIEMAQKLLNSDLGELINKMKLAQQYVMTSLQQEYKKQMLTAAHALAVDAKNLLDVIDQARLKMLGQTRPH
Sequence of Luciferin 4-monooxygenase (Photinus pyralis) (P08659 whole entry, looked up): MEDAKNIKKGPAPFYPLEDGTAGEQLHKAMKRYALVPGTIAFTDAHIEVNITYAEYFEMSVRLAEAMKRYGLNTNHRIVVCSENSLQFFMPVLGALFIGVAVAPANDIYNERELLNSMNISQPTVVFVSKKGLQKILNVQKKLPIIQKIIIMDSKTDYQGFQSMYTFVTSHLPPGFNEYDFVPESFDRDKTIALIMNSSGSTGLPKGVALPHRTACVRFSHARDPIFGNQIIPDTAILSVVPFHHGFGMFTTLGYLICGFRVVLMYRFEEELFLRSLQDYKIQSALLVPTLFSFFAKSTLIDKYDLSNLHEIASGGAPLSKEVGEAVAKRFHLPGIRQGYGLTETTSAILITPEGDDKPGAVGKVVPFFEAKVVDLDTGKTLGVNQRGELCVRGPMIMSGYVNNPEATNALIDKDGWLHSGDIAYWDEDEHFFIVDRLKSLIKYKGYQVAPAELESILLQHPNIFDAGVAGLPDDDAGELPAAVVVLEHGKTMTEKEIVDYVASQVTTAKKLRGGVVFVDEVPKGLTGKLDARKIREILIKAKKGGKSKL

Compound | composite z-score [1] | composite z-score [2] | composite z-score [3] | composite z-score [4] | composite z-score [5] | composite z-score [6] | z-score [7] | composite z-score (Lefty1) | composite z-score [8] | z-score [9] | composite z-score [10] | z-score [11] | z-score [12] | z-score [13] | z-score [14] | composite z-score [15] | composite z-score [16] | composite z-score (Torsin-1A (Homo sapiens) [17]) | composite z-score (Torsin-1A (Homo sapiens) [18]) | composite z-score [19]
COC(=O)C(CC#Cc1ccc2c(c1)[C@]1(C(=O)N2)[C@H](c2ccc(O)cc2)N2[C@H](c3ccccc3)[C@H](c3ccccc3)OC(=O)[C@H]2[C@@H]1C(=O)O)C(=O)OC | 0.124 | 0.56 | 0.318 | 0.298 | 0.879 | -0.12 | -0.233 | 0.369 | -0.22 | -0.462 (inactive) | -0.198 | -0.627 (inactive) | -0.191 (inactive) | 0.389 (inactive) | 0.416 (inactive) | -0.0974 | -0.212 | -0.295 | 0.168 | 0.262
C=CCC(OC(C)=O)[C@@H]1[C@@H](N(Cc2ccc(-c3ccccc3)cc2)C(=O)Cc2ccc(OC)cc2)c2cc(OCCCO)ccc2N1C(=O)c1ccc(-c2ccccc2)cc1 (stereo not given in full) | -0.163 | 0.152 | 0.855 | 0.137 | 0.409 | -0.0805 | 2.32 | 0.182 | 0.495 | -0.663 (inactive) | 0.0546 | -1.56 (inactive) | 0.148 (inactive) | 1.34 (inactive) | -0.522 (inactive) | -0.0206 | -0.0018 | 0.0765 | 0.0644 | 1.16
O=c1c2ccc(Br)cc2nc(-c2ccccc2)n1Cc1cccc(O)c1 | 0.741 | 0.988 | 0.551 | 0.671 | 0.346 | 0.283 | 0.836 | -0.0693 | 1.05 | -0.273 (inactive) | 0.153 | -0.913 (inactive) | 0.32 (inactive) | 0.272 (inactive) | -1.17 (inactive) | 0.669 | 0.229 | 1.45 | 1.88 | 0.332
COc1ccccc1CN1C(=O)c2ccccc2[C@](Cc2ccccc2I)(C(=O)NCCN2CCOCC2)[C@@H]1c1ccc(CO)cc1 | 0.74 | 1.18 | 0.467 | 0.913 | 1.41 | 1.39 | 2.51 | 0.988 | 0.718 | -1.06 (inactive) | 0.375 | -4.52 (inactive) | 0.506 (inactive) | 0.648 (inactive) | -0.746 (inactive) | 0.593 | -0.101 | 0.301 | 0.504 | 1.48
O=C1O[C@H](c2ccccc2)[C@H](c2ccccc2)N2[C@H]1[C@@H](C(=O)N1CCN(c3ncccn3)CC1)[C@]1(C(=O)Nc3ccc(C#CCCO)cc31)[C@H]2c1ccccc1OCCO | 1.55 | 1.2 | 0.358 | 0.869 | 0.618 | 1.29 | 0.91 | 0.151 | 1.02 | -0.682 (inactive) | 0.163 | -1.55 (inactive) | 0.525 (inactive) | 0.765 (inactive) | -0.484 (inactive) | 0.376 | 0.0714 | 0.506 | 0.686 | 0.371
C=C(COC)C(=O)CC[C@H](OC(=O)c1ccccc1-c1ccccc1C(=O)O)c1ccc(CO)o1 | 0.581 | 0.154 | 0.36 | -0.576 | 1.35 | 1.66 | -0.666 | 1.5 | -0.2 | -0.846 (inactive) | 0.634 | 0.465 (inactive) | -0.39 (inactive) | 0.434 (inactive) | 0.964 (inactive) | -0.451 | -0.179 | 0.507 | 1.79 | 1.69
O=C1O[C@H](c2ccccc2)[C@H](c2ccccc2)N2[C@H]1[C@@H](C(=O)NC[C@H](O)c1ccccc1)[C@]1(C(=O)Nc3ccccc31)[C@H]2c1ccccc1OCCO | 2.24 | 1.22 | 0.271 | 0.916 | 0.455 | 0.538 | -0.789 | 0.799 | 0.356 | -11 (active) | -0.0435 | -6.33 (inactive) | -0.908 (inactive) | -0.581 (inactive) | -0.563 (inactive) | -0.164 | 0.0841 | 0.735 | 1.18 | 1.29
O=C1c2ccccc2[C@](Cc2ccccc2I)(C(=O)NCC(F)(F)F)[C@H](c2ccc(CO)cc2)N1Cc1ccccc1 | 0.0638 | 1.17 | 0.77 | 0.97 | 1.14 | -0.0189 | 0.71 | 0.343 | 0.469 | 0.875 (inactive) | -0.134 | -0.396 (inactive) | 0.144 (inactive) | 0.272 (inactive) | 2.76 (inactive) | 1 | 0.098 | -0.661 | 0.341 | 0.46
O=C1c2ccccc2[C@](Cc2ccccc2I)(C(=O)NC2CC2)[C@H](c2ccc(CO)cc2)N1Cc1ccccc1Cl | 1.07 | 1.17 | 0.344 | 0.0468 | 1.23 | 1.6 | 0.756 | 0.0036 | 0.86 | -0.0487 (inactive) | 0.805 | -0.77 (inactive) | 0.167 (inactive) | 0.468 (inactive) | -0.159 (inactive) | 0.191 | 0.168 | 0.501 | 1.04 | 1
[N-]=[N+]=Nc1ccccc1[C@H]1OC(c2ccc(OCCCO)cc2)=N[C@@]1(Cc1ccccc1)C(=O)NCc1ccccc1 | 1.29 | 1.2 | 0.425 | 0.997 | 1.15 | 0.291 | 0.361 | 0.362 | 0.415 | -6.55 (inactive) | 0.821 | -5.4 (inactive) | -0.638 (inactive) | -0.16 (inactive) | -1.26 (inactive) | 0.501 | 0.0301 | 0.104 | 0.383 | -0.272
